Screens (PubChem)
HT1080 IDH1KD tx: qHTS for induction of synthetic lethality in tumor cells producing 2HG: qHTS for the HT-1080-IDH1KD cell line; AID 686971, 2013; Potency, µM (doses to about 46.1 µM), inactives show at the highest dose activity, negative = toxicity, actives largely listed as cytotoxic; HT-1080 IDH1 knockdown viability, ATP luminescence, 48 h; 360,000 compounds, 2% hits;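 note: potency is the fitted concentration of half-maximal effect; 0% = DMSO wells and -100% = cell-free medium wells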
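Using the IDH1-knockdown HT-1080 line run in the same batch and compound series as the NT line, viability after 48 h at 37 °C was determined by CellTiter-Glo luminescence and expressed as % activity.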
IL-1B inflam inh: qHTS for Inhibitors of Inflammasome Signaling: IL-1-beta AlphaLISA Primary Screen; THP-1 LPS/ATP IL-1B secretion, AlphaLISA, 16 h; hits give low values; activity change, % at 57.5 µM; 360,000 compounds, 4.7% hits; AID 743279, 2014; in the data active = activity change below about -50%; inconclusive = mostly about -30% to -49%
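Secreted IL-1B measured by AlphaLISA bead assay after 16 h compound exposure of THP-1 cells; compounds (final up to 57.5 uM) added 1 h before LPS (250 ng/mL) and ATP (1.25 mM) stimulation; lower signal means less secretion.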
KB-3-1 cytotox: qHTS assay for MDR1-selective chemotherapeutics: Primary screen using the parental adenocarcinoma cell KB-3-1. KB-3-1 viability, CellTiter-Glo ATP luminescence, 72 h. Potency, µM (doses to about 46.1 µM), usual class: cytotoxic. 400,000 compounds, 1.4% hits. AID 1347075, 2019; note: potency is the fitted concentration of half-maximal effect; nearly all actives have a fitted effect of over 60% in size
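72 h, 37 °C compound treatment of KB-3-1 parental cells; CellTiter-Glo added, 10 min, luminescence read. Data corrected against DMSO-only plates and normalized before curve fitting.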
HT1080-NT tox: qHTS for induction of synthetic lethality in tumor cells producing 2HG: qHTS for the HT-1080-NT fibrosarcoma cell line; HT-1080-NT fibrosarcoma viability, CellTiter-Glo ATP luminescence, 48 h; Potency, µM (titrated, usually from 46.1 µM), without a hit: top-dose activity, negative = less viability, most hits filed as cytotoxic; 360,000 compounds, 1.6% hits; AID 686970, 2013;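 note: NT is the 2HG producing partner of a matched IDH1 knockdown line; potency is the fitted concentration of half-maximal effect; 0% = DMSO-treated cells and -100% = media-only wells without cells; nearly all actives have a fitted effect of over 55% in size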
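Read-out is CellTiter-Glo luminescence after 10 minutes at room temperature, following 48 hours' compound treatment of HT-1080-NT cells (750 cells/well, RPMI, 5% FBS, 37 degrees C).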
KB-V1 MDR tox: qHTS assay for MDR1-selective chemotherapeutics: Primary screen using the drug-selected MDR subline cells KB-V1; KB-V1 MDR cells viability, CellTiter-Glo, 72 h; Potency, µM (highest dose often 46.1 µM), usual class: cytotoxic; 400,000 compounds, 3.4% hits; AID 1347076, 2019; note: potency is the fitted concentration of half-maximal effect; nearly all actives have a fitted effect of over 60% in size
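Cells of the MDR subline KB-V1 are plated, dosed with compound at multiple concentrations, and incubated 72 h at 37 degrees C; CellTiter-Glo is then added and luminescence read after 10 min.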
The depositor's hits bear a star; i = inactive; ? = inconclusive; nt = no result given; ! = a repeat was not active. An excerpt weighted towards active compounds, which were near 8.8% of everything screened. Unless noted, calls come from the whole dose curve; as a rule, active = well fitted curve in the direction sought with a large enough effect; inconclusive = small, poorly fitted or top-dose-only effect, or another doubt; inactive = no such curve, though single readings can be large; an effect the other way counts as inactive or inconclusive. Unless noted, % is set by controls: 0 for no effect and ±100 for the full control effect.

SMILES	HT1080 IDH1KD tx	IL-1B inflam inh	KB-3-1 cytotox	HT1080-NT tox	KB-V1 MDR tox
Nc1nc(SCc2ccc(Cl)c(Cl)c2)n[nH]1	-14%	10	i	-14%	i
CCC(C)Sc1cc(-c2nc3ccccn3c2NC2CCCCC2)ccc1OC (stereo unspecified)	18µM*	-91*	?	26µM*	12µM*!
CC(C)Oc1ccc(F)cc1-c1cc(C(=O)Nc2ccccc2)[nH]n1	25%	-69*	i	5%	i
COc1ccc(F)c(CN2CCC(CO)(Cc3cccc(C(F)(F)F)c3)CC2)c1	-25%	?	i	?	i
Cc1nn(-c2ccccc2)c2sc(C(=O)N3CCCCC3)cc12	-25%	-16	i	-15%	?
CC(=O)Oc1ccc(N(C(C)=O)S(=O)(=O)c2cccs2)c2ccccc12	18µM*	154	i	?	?
Cc1cccc(-n2c(CCc3ccccc3)nnc2SCC(=O)c2ccccc2)c1	-4%	-86*	i	1%	?
CC1=C(C(=O)N2CCCCCC2)CC(CC(=O)NC2CCCC2)C(=O)N1Cc1ccccc1 (stereo unspecified)	15%	-5	i	14%	i
CSCc1c(C(=O)NCCc2ccccn2)oc2ccccc12	7%	-9	i	10%	i
Cc1cc(Cl)ccc1OCC(=O)Nc1cccc(S(=O)(=O)NC2=NCCCCC2)c1	-12%	-71*	i	-4%	?
Cc1nnc(SC(C)C(=O)Nc2ccc(N3CCOCC3)cc2)n1Cc1ccccc1 (stereo unspecified)	-5%	-1	i	-4%	i
O=C(NCC1CCCN1S(=O)(=O)c1cccs1)c1c(F)cccc1F (stereo unspecified)	5%	1	i	7%	i
CCC(=O)Nc1ccc(NC(=O)CSc2nnnn2Cc2ccccc2)cc1C	-1%	16	i	2%	i
O=C(COc1ccc(/C=C\[N+](=O)[O-])cc1)N1CCOCC1	-1%	-12	i	1%	i
CC12CCC(C(=O)N3CCc4ccccc43)(CC1=O)C2(C)C (stereo unspecified)	4%	6	i	11%	?
Cc1cc(C)n2nc(CNC(=O)c3ccccc3Cl)nc2n1	nt	nt	i	nt	i
OCC1OC(n2cnc3c(NO)ncnc32)C(O)C1O (stereo unspecified)	nt	nt	?	nt	i
COc1cccc(NC(=O)N2CCC(n3c(C)nc4cccnc43)CC2)c1	nt	nt	i	nt	i
COc1cccc(CNCc2cccc(OC)c2O)c1O	-7%	5	i	-1%	18µM*
Cc1[nH]c(-c2ccc(F)cc2)cc1C(=O)N1CCN(c2ccccc2)CC1	-21%	-56*	i	-28%	i
C=CCNc1nnc(Cc2ccc(C(C)C)cc2)c(=O)[nH]1	-23%	6	15µM*	-5%	i
O=C(c1ccc2ncsc2c1)N1CCN(c2nc3ccccc3s2)CC1	7%	i	?	?	7.3µM*
CNC(C)C#Cc1ccc2sc3cccc(OC)c3c(=O)c2c1 (stereo unspecified)	5%	-80*	i	-2%	i
CCN(CC)c1ccc(/C=N/Nc2ccc(C)cc2)c(O)c1	-6%	-7	i	-7%	i
CCOc1ccc(NC(=O)c2cccc(OC(=S)N3CCC(C)CC3)c2)cc1	6%	36	i	18%	18µM*
SMILES	HT1080 IDH1KD tx	IL-1B inflam inh	KB-3-1 cytotox	HT1080-NT tox	KB-V1 MDR tox
COC(=O)Cn1c(CN2CCc3ccccc3C2)nc2c1c(=O)n(C)c(=O)n2C	2%	54	i	5%	i
O=C(Cn1cnnn1)NC1CCCN(Cc2ccccc2F)C1 (stereo unspecified)	2%	-2	i	1%	?
CC(=O)Nc1ccc(NC(=O)c2ccc(CN3CCc4ccccc4C3)cc2)cc1	?	22	i	?	i
O=C(C1CC(=O)N(c2ccc(Cl)cc2)C1)N1CCN(Cc2ccc3c(c2)OCO3)CC1 (stereo unspecified)	-20%	2	i	-19%	i
CC(=O)/C=C\c1cn(-c2ncc(C(F)(F)F)cc2Cl)c2ccccc12	?	-81*	21µM*	-29%	?
Cc1cccc(OC(C)C(=O)Nc2ncn[nH]2)c1 (stereo unspecified)	nt	nt	i	nt	i
CCc1ccc(-n2c(=S)sc3c(=O)[nH]c(SCC(=O)NC4CCCCC4)nc32)cc1	-2%	21	i	5%	i
CCCCNc1cc(F)nc(N)n1	-1%	3	i	0%	i
c1cc2c(cc1C1CCCCC1)c1c3n2CCN=C3CCC1	?	?	?	21µM*	?
CCn1cc([N+](=O)[O-])c(C(=O)N2N=C(c3ccc(Cl)c(Cl)c3)CC2c2ccccc2O)n1 (stereo unspecified)	?	-85*	?	23µM*	?
Cc1c(Cl)cccc1NC(=O)CCOc1ccccc1	nt	nt	i	nt	i
CC(C)C(C)NC(=O)CN1C(=O)NC(c2ccccc2)(c2ccccc2)C1=O (stereo unspecified)	0%	-67*	i	0%	i
CCCOc1ccc(-c2nc(C#N)c(N3CCN(CC)CC3)o2)cc1	-1%	-60*	i	-8%	i
Cc1ccccc1NC(=O)COc1ccccc1C(=O)Nc1ccccc1	-2%	nt	nt	0%	nt
COc1ccc2cc(/C=C/C(=O)N3CCN(CC(=O)N4CCCCCC4)CC3)ccc2c1	-2%	?	i	-30%	15µM*
O=c1c2c(nc3c(-c4ccc(Cl)cc4)c[nH]n13)CCCC2	7.1µM*	46	?	?	i
COC(=O)[C@@]12C[C@@H](CC(=O)NCc3cccc(C(F)(F)F)c3)C(=O)N(Cc3ccc4c(c3)OCO4)C1=CCC(C)(C)C2	21µM*	-71*	?	13µM*	21µM*
COc1ccc(C(C)(C)NC(=O)C2CCC(=O)N(CCCN3CCCC3=O)C2)cc1 (stereo unspecified)	10%	13	i	-1%	i
Cc1ccc2c(c1)c(C)c(C)n2CC(O)Cn1nc(C)c(Br)c1C (stereo unspecified)	?	?	i	16µM*	i
COc1ccc(CC(N)c2csc(Nc3ccc(C(=O)c4ccccc4)cc3)n2)cc1 (stereo unspecified)	?	-70*	i	?	i
